A selection: hits, their analogues and other compounds. The true share with any hit is near 19%.
Shiga toxin inh: blocks Shiga toxin action in Vero cells; AID 2315; inhibition, % at 38.7 µM; 9.2% of 290,000 active; Vero cells, Shiga toxin protein synthesis inhibition reporter; in the data active means inhibition mostly above about 28%, no sharp cut-off; inactive means mostly below about 43%; further: 0% is about no effect
Pf growth 96h: P. falciparum growth inhibition at 96 hour, primary screen for plastid delayed-death inhibitors; P. falciparum luciferase reporter growth, 96 h; Potency, µM (series often up to 28.7 µM), for inactives: at the top dose activity change, negative = inhibition, hits mostly inhibitors; 6.9% of 320,000 active; further: potency means the concentration at half of the fitted maximal effect; on the % scale 0 is the no-effect control and ±100 the full control effect
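P. falciparum expressing integrated firefly luciferase, in erythrocytes at 2% hematocrit, 0.05% parasitemia, incubated with compounds 96 h at 37 C, 5% CO2. Growth inhibition read as loss of luminescence; two-generation exposure targets delayed-death apicoplast inhibitors.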
CHX counter: counter-screen for Shiga toxin inhibitors: cycloheximide protein synthesis inhibition | cell reporter, cycloheximide protein synthesis inhibition counterscreen | max response, % | 12% of 300,000 active | AID 2314; in the data active means max response mostly above about 13%, no sharp cut-off; inactive means mostly below about 14%; further: read at 38.3 µM for the half of the compounds with a filed dose; 0% is about no effect
Lassa entry inh: Lassa virus entry inhibition; Lassa virus pseudotype entry inhibition, cell reporter; Potency, µM (doses to about 37.9 µM), for inactives: top-dose activity change, negative = inhibition, most hits filed as inhibitors; 1.2% of 300,000 active; AID 540256; calls by dose curve; tested in HEK293 cells; further: potency means the concentration at half of the fitted maximal effect; on the % scale 0 is the no-effect control and ±100 the full control effect; nearly all actives have a fitted effect of over 50% in size
Marburg entry inh: inhibitors of Marburg virus binding or cell entry. Marburg virus pseudotyped entry inhibition, cell reporter. Potency, µM (doses to about 37.8 µM), inactives show at the top dose activity change, negative = inhibition, hits mostly inhibitors. 1.8% of 300,000 active. AID 540276; calls by dose curve; tested in HEK293 cells; further: potency means the concentration at half of the fitted maximal effect; on the % scale 0 is the no-effect control and ±100 the full control effect
Pf growth 48h: P. falciparum growth inhibition at 48 hours (one generation); P. falciparum luciferase growth in erythrocytes, 48 h; Potency, µM (top dose mostly 28.7 µM), without a hit: top-dose activity change, negative = inhibition, actives largely listed as inhibitors; 5.9% of 310,000 active; further: potency means the concentration at half of the fitted maximal effect; on the % scale 0 is the no-effect control and ±100 the full control effect
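Firefly luciferase activity from engineered P. falciparum reports growth; inhibitors lower the luminescent signal. Cultures contained 2% hematocrit erythrocytes at 0.1% final parasitemia.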
* hit, by the source's call; u = inconclusive; x = not tested or not shown; + = active, no number; [ ] = another dose, or the depositor's remark. Unless noted, the call rests on the fitted dose curve; in most records, active means well fitted inhibition curve with a large enough effect; inconclusive means small, poorly fitted or top-dose-only effect, or another doubt; inactive means no such curve, though single readings can be large or run the other way.

SMILES | Shiga toxin inh | Pf growth 96h | CHX counter | Lassa entry inh | Marburg entry inh | Pf growth 48h
COc1ccc(C=CC(=O)c2ccc([N+](=O)[O-])cc2)cc1 | x | x | x | 0%[46.1 µM] | -1%[46.1 µM] | x
CCN(CC(=O)Nc1c(F)cccc1F)C(=O)CN(C)S(=O)(=O)c1ccc(F)cc1 | x | 26% | x | -16% | 8% | u
COc1ccccc1NS(=O)(=O)c1cccc(C(=O)N/N=C(/C)c2ccc(-n3ccnc3)cc2)c1 | x | x | x | -20%[46.1 µM] | u | x
Cc1ccc(-c2cnc(-c3ccccc3C(=O)O)o2)cc1 | 61* | 42% | 29* | u | 8%[46.1 µM] | 18%
Cc1ccc(CNC(=O)c2ccc(N3CCC4(CC3)CC(c3cccc(Br)c3)=NO4)c(NC(=O)c3c(Cl)cccc3Cl)c2)cc1 | x | 9.3µM* | x | x | x | 5.9µM*
Cc1nc2c(-c3ccc(Cl)cc3)cnn2c(N)c1-c1ccc(F)cc1 | 138* | 232% | 64* | x | x | 6%
CCOC(=O)COc1cc(=O)n(CC)c2ccccc12 | 38 | 8.3µM* | -2 | x | 9% | 17%
O=C(CSc1ccccc1)Nc1ccccc1C(=O)O | 88* | 2% | 27* | u | 18µM* | 20%
O=C(NCc1nc2ccccc2[nH]1)C1=C[C@H](c2ccc3c(c2)OCO3)C[C@H](OCCCCO)O1 | 23 | 4.1µM* | 9 | x | x | u
CN(Cc1nnc(-c2ccc(F)cc2)o1)c1ccccc1 | 71* | 23% | 32* | 1% | -11% | 5%
Cc1cccc(Nc2c(-c3cccs3)nc3nc(C)cc(C)n23)c1 | x | x | x | 2%[46.1 µM] | u | x
COc1ccc(CN(C)C(=O)Cn2ccc(NC(=O)OCc3ccccc3)nc2=O)cc1OC | x | -1% | x | x | x | -26%
COCC(=O)NNC(=O)c1ccccc1OC | 20 | -19% | 11 | 5% | 0%[46.1 µM] | -2%
C/C(=N/O)c1cc(C(C)(C)C)c(O)c(C(C)(C)C)c1 | -10 | x | -3 | 18% | -8% | x
CCN(CC)C(=O)COc1coc(CN2CCN(c3ccccc3F)CC2)cc1=O | -3 | 9.3µM* | -2 | -9%[46.1 µM] | 7%[46.1 µM] | -7%
CN(c1ccc(C(=O)N2CCOCC2)cc1)S(C)(=O)=O | -7 | x | 1 | 22% | -15% | 11%
CNC(=O)c1c(NC(=O)c2ccc(S(=O)(=O)N3CCCc4ccccc43)cc2)sc2c1CCN(C)C2 | -19 | u | 2 | x | x | u
CC(=O)c1ccc(NC(=O)CCc2c(C)nc3ncnn3c2C)cc1 | 61* | 68% | 21* | 8% | 23% | 19%
COc1ccccc1CCC(=O)Nc1cc(S(=O)(=O)N2CCCCC2)ccc1N1CCN(C)CC1 | x | u | x | 0%[46.1 µM] | u | 12µM*
N#Cc1ccccc1CSc1nc(O)cc(=O)[nH]1 | 31 | x | -5 | 6% | 5% | 15%
CCS(=O)(=O)Nc1ccc(-c2cn3c(C)csc3n2)cc1 | x | x | x | -1%[46.1 µM] | x | x
COc1ccccc1CC(=O)NCc1ccc2c(c1)OCO2 | 29* | x | 16* | -4% | u | 14%
CCOC(=O)c1c(C)[nH]c(C)c1S(=O)(=O)N(C)CC(=O)Nc1cc(Cl)ccc1C | x | x | x | -10%[46.1 µM] | x | x
N#Cc1ccc(C(=O)Nc2ccc([N+](=O)[O-])cc2)c(F)c1 | 52* | 23% | 8 | 11% | -17%[46.1 µM] | 35%
CCCCn1c(NCc2cc(Br)ccc2O)nc2ccccc21 | x | x | x | 8%[46.1 µM] | x | x
SMILES | Shiga toxin inh | Pf growth 96h | CHX counter | Lassa entry inh | Marburg entry inh | Pf growth 48h
COc1ccc(CCC(=O)NCc2cccc(C(F)(F)F)c2)cc1 | -3 | 31% | -2 | x | x | -6%
COc1ccc(OCc2cc(C(=O)NCc3nc(C)cs3)no2)c(Cl)c1 | 98* | u | 52* | -22% | -8% | 27%
CCc1ccc(N(C(=O)c2ccco2)C(C(=O)NC2CCCC2)c2cccnc2)cc1 (stereo unspecified) | 33 | u | 12 | 1µM* | u | u
O=C(CSc1nnc(CNC(=O)c2ccccc2F)o1)Nc1ccc2c(c1)OCCO2 | 17 | 46% | 5 | 20% | 28% | -7%
O=C(c1ccc(NS(=O)(=O)c2cccc(C(F)(F)F)c2)cc1)N1CCCC1 | -6 | 10µM* | 0 | -12% | u | 0%
Cc1ccc(C(=O)NNC(=O)c2ccncc2)cc1[N+](=O)[O-] | x | 7% | x | x | x | 14%
Cc1ccc(C(=O)NCCc2nnc3c(C(F)(F)F)cc(Cl)cn23)o1 | -5 | 44% | -2 | x | x | 24%
C[C@]12CC[C@H]3c4ccc(O)cc4CC[C@@H]3[C@H]1CC[C@@H]2OP(=O)(O)O | x | -7% | x | x | x | -12%
Cc1ncc(CO)c2c1Oc1nc(-c3ccccc3)nc(SCC(=O)Nc3cccc(O)c3)c1C2 | 5 | -3% | 1 | x | x | 9.3µM*
O=C(COC(=O)c1ccc(Cl)c([N+](=O)[O-])c1)NC1CCCC1 | -9 | -4% | -4 | x | x | 10%
COc1ccc(NCc2n[nH]c(=O)c3ccccc23)cc1 | 19 | 43% | 15* | 17% | -23%[46.1 µM] | x
Cc1ccc(/C=C/C(=O)N2CCN(S(=O)(=O)c3ccc(C)c(C)c3)CC2)o1 | -3 | 5.9µM* | -2 | -4% | u | u
O=C(CC1(O)C(=O)Nc2ccccc21)c1ccccc1O (stereo unspecified) | -10 | u | -3 | -5% | 7% | 4%
COc1ccc(C(=O)N[C@H]2COC(C)(C)O[C@H]2c2ccccc2)cc1 | 10 | u | 12 | 3% | -8% | 11%
O=C(CN1CCN(S(=O)(=O)c2ccc(Cl)cc2)CC1)NC(=O)NC1CCCCC1 | -7 | u | 6 | -31% | 1% | x
Cc1n[nH]c(C)c1S(=O)(=O)N(C)Cc1ccco1 | x | -27% | x | x | x | -13%
CN1CCN(C(=O)c2cc(-c3ccccc3)on2)CC1 | 109* | x | 38* | 10% | 7% | 127%
CN(c1cc(=O)n2ccccc2n1)C1CCCCC1 | 24 | u | 24* | 13% | -5% | u
COC(=O)c1ccccc1NC(=O)c1nc2nc(C)cc(C)n2n1 | -13 | -18% | -4 | 3% | 22% | -8%
C/C(=N/NC(=O)c1cc(C)[nH]n1)c1ccncc1 | 49* | u | 17* | u | 14%[46.1 µM] | 47%
Clc1ccc(Sc2ccccn2)cc1 | x | 0% | 15 | x | x | 7%
Cc1ccc(/C=N/NC(=O)c2ccco2)s1 | 71* | 154% | 53* | 28% | -3% | 85%
O=C(Cc1ccc(-n2cccc2)cc1)NC1CCCCCC1 | -8 | 15µM* | 6 | -16% | -6% | -2%
O=C(C1CCN(C2CCN(Cc3ccc4c(c3)CCO4)CC2)CC1)N1CCOCC1 | -12 | 12µM* | -3 | -16%[46.1 µM] | u | 14%
CN1CCc2c(sc3nc(NN)n(-c4ccc(Cl)cc4)c(=O)c23)C1 | 29* | u | 7 | x | x | x
CCN1CCN(c2ccc(NC(=O)c3cccc(F)c3)cc2Cl)CC1 | 97* | 55% | 18* | 21% | u | -12%

High-throughput results as filed in PubChem BioAssay.
